According to PubChem BioAssay (NCI):
Compounds without any hit were thinned out: in the full panel of roughly 79,000, 15% have a hit. The source made the active and inactive calls. Rule as the data show it: active = growth inhibition above about 70%; inactive = the rest.

Test: NCI Yeast Anticancer Drug Screen. Data for the wt2 strain (AID 169);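 also: 0% = growth of vehicle-treated yeast cultures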
Settings: S. cerevisiae wt2 strain growth inhibition, hits give high values
Protocol: Growth inhibition of yeast strains with defined genetic alterations is measured as a screen for potential anti-cancer activity. Selected strains with alterations in DNA damage repair or cell cycle control were exposed to compounds and growth inhibition was measured relative to vehicle treated controls. The strain used in this assay is wt2

Measured: growth inhibition

CCOC(=O)C1([Se]c2ccccc2)CCCC1=O (stereo not given)
active: at 100.0 µM 88%
inactive: at 1.2 µM 2% | at 3.7 µM 21% | at 11.0 µM 22% | at 33.0 µM 49%

CCCCN(CCCC)CC(C(C)=O)C(c1ccccc1)c1c(O)c2ccccc2oc1=O (stereo not given)
inactive: at 1.2 µM 0% | at 3.7 µM -1% | at 11.0 µM 0% | at 33.0 µM -1% | at 100.0 µM 4%

Cc1c([N+](=O)[O-])oc2ccc3ccccc3c12
inactive: at 1.2 µM 1% | at 3.7 µM 2% | at 11.0 µM 6% | at 33.0 µM 14% | at 100.0 µM 26%

O=[N+]([O-])c1ccc(C=Cc2ccccc2)cc1.[C-]#[O+].[C-]#[O+].[C-]#[O+].[Cr]
inactive: at 1.2 µM -1% | at 3.7 µM -1% | at 11.0 µM 7%
active: at 33.0 µM 80% | at 100.0 µM 83%

Cc1cc[n+](C2=C(Nc3cccc(C(F)(F)F)c3)C(=O)c3ccccc3C2=O)cc1
inactive: at 1.2 µM 1% | at 3.7 µM 1% | at 11.0 µM 3% | at 33.0 µM 8% | at 100.0 µM 12%

Cc1ccc2c(c1)C1(C)c3cc(C)ccc3SP1S2 (stereo not given)
inactive: at 1.2 µM 13% | at 3.7 µM 1% | at 11.0 µM 18% | at 33.0 µM 36% | at 100.0 µM 50%

CN(C)CCC(C(=O)C(Br)Br)(c1ccccc1)c1ccccc1
inactive: at 1.2 µM 0% | at 3.7 µM 2%
active: at 11.0 µM 73% | at 33.0 µM 99% | at 100.0 µM 99%

C[C@@]12CCC(=O)C=C1CC[C@H]1C2=CC[C@]2(C)C1CC[C@@]2(C)O (stereo not given in full)
active: at 100.0 µM 92%
inactive: at 1.2 µM -26% | at 3.7 µM -19% | at 11.0 µM -18% | at 33.0 µM 64%
